# From PubChem BioAssay (NCATS)
# Several values for one entry are separate records, joined by “and”; a condition that tells them apart may be missing. Equal values may be shown once. Records with an inconclusive call do not appear. Activity calls are given as the source filed them. Calls come from the whole dose curve; as a rule, active = well fitted activation curve with a large enough effect in the signal ratio; inconclusive = small, poorly fitted or top-dose-only effect, or a change in a side signal; inactive = flat fitted curve, though single readings scatter; the % refers to the signal ratio.
# Experiment: qHTS assay for small molecule activators of the nuclear factor-kappa B (NF-kB) signaling pathway (AID 651749); note: series mostly up to about 77 µM; % of control where 0% means no effect
# Settings: NF-kB-bla ME-180 cells, beta-lactamase FRET ratio, 16 h; activation: hits give high values
# From the text: National Center for Advancing Translational Sciences [NCATS] NIH Chemical Genomics Center [NCGC] U.S. Environmental Protection Agency [EPA] National Institutes of Environmental Health Sciences [NIEHS] National Toxicology Program [NTP] Assay Overview: Transcription factors and their stimulated target gene expression play pivotal roles across many cellular processes including responses to environmental stimuli. Proper regulation of associated pathways is critical to maintain cell health and function. Constitutive activation of transcription factor pathways has been implicated in tumors as it may block cellular functions such as apoptosis and lead to invasion and metastasis. One important transcription factor that stimulates gene expression in response to cytokines, UV radiation, and other stimuli is nuclear factor-kappa B (NF-kB). To measure activation of the NF-kB pathway, the NF-kB-bla ME-180 cell line stably expressed beta-lactamase reporter gene under the regulation of a NF-kB response element was obtained from Invitrogen. This assay allows measurement of the NF-kB pathway activity induced by compounds in a ME-180 cell line. This system quantitates NF-kB activity using a FRET-based assay system where beta-lactamase expression disrupts FRET, allowing for fluorescent measurement of activity.
# Assay Protocol Summary: For toxicology screening, 2,000 cells in 5 uL/well were dispensed into black, clear-bottom 1536-well plates using a Multidrop Combi (Thermo Scientific) dispenser. Following transfer of 23 nL compound or DMSO vehicle by a pin tool, the plates were incubated 16 hr at 37C and 5% CO2.
row,SMILES,activation
1,CCCN(CC)CC1COC2(CCC(C(C)(C)C)CC2)O1 (stereo not given),-1.56% (inactive)
2,CNC(=O)Oc1ccc(N(C)C)c(C)c1,-0.493% (inactive)
3,Nc1cccc(Cl)c1Cl,-2.53% (inactive)
4,O=c1[nH]c2ccccc2c(=O)o1,-0.747% (inactive)
5,CCc1cc(C)cc(CC)c1-c1c(OC(=O)C(C)(C)C)n2n(c1=O)CCOCC2,-1.54% (inactive)
6,O=C1c2ccccc2C(=O)N1SC(Cl)(Cl)Cl,3.09% (inactive)
7,O=CNC(N1CCN(C(NC=O)C(Cl)(Cl)Cl)CC1)C(Cl)(Cl)Cl (stereo not given),-2.29% (inactive)
8,CC(c1ccc(O)cc1)(c1ccc(O)cc1)c1ccc(O)cc1,2.37% (inactive)
9,CCOC(=O)Nc1cccc(OC(=O)Nc2ccccc2)c1,0.127% (inactive)
10,CCCCCCCCCCCC#N,-0.827% (inactive)
11,Cc1c(F)c(F)c(COC(=O)C2C(/C=C(\Cl)C(F)(F)F)C2(C)C)c(F)c1F (stereo not given),-3.24% (inactive)
12,Nc1cnn(-c2ccccc2)c(=O)c1Cl,-0.283% (inactive)
13,O=C(O)COc1ccc(Cl)cc1,-0.213% (inactive)
14,O=S(=O)(c1ccc(O)cc1)c1ccc(O)cc1,-0.813% (inactive)
15,CCC[CH2][Sn]([Cl])([Cl])[CH2]CCC,-3.49% (inactive)
16,CCOP(=O)(OCC)Oc1nc(Cl)c(Cl)cc1Cl,-2.7% (inactive)
17,CNC(=S)S,-2.14% (inactive)
18,CCC(C)(NC(=O)c1cc(Cl)c(C)c(Cl)c1)C(=O)CCl (stereo not given),-0.168% (inactive)
19,CCOP(=O)(OCC)SCS(=O)(=O)C(C)(C)C,-0.0868% (inactive)
20,CCCCCCCCCCCCC1=C(OC(C)=O)C(=O)c2ccccc2C1=O,-0.928% (inactive)

row,SMILES,activation
1,CCNc1nc(NCC)nc(SC)n1,0.586% (inactive)
2,COc1cc(Cl)c(OC)cc1Cl,-1.99% (inactive)
3,COP(=O)(OC)O/C(=C\Cl)c1cc(Cl)c(Cl)cc1Cl,-1.17% (inactive)
4,COP(=O)(OC)Oc1nc(Cl)c(Cl)cc1Cl,1.02% (inactive)
5,CNP(=O)(OC)Oc1ccc(C(C)(C)C)cc1Cl (stereo not given),1.2% (inactive)
6,CC1(C)[C@H](C(=O)O[C@H](C#N)c2cccc(Oc3ccccc3)c2)[C@@H]1/C=C(\Cl)C(F)(F)F,-0.133% (inactive)
7,CCC(C)c1cc([N+](=O)[O-])cc([N+](=O)[O-])c1O (stereo not given),-0.876% (inactive)
8,COC(=O)c1sccc1S(=O)(=O)NC(=O)Nc1nc(C)nc(OC)n1,-1.57% (inactive)
9,C=CC(=O)NCO,0.439% (inactive) and -0.866% (inactive)
10,Oc1ccc(C(c2ccc(O)cc2)(C(F)(F)F)C(F)(F)F)cc1,-2.42% (inactive)
11,O=C/C(Cl)=C(/Cl)C(=O)O,1.31% (inactive)
12,CC1(C)CON(Cc2ccccc2Cl)C1=O,0.414% (inactive)
13,CCOc1nc(F)cc2nc(S(=O)(=O)Nc3c(Cl)cccc3Cl)nn12,0.211% (inactive)
14,CCOP(=O)(OCC)OP(=O)(OCC)OCC,-0.353% (inactive)
15,CCOP(N)(=O)Oc1ccc(SC)c(C)c1 (stereo not given),0.0027% (inactive)
16,CNC(=O)N(C)c1nc2ccccc2s1,0.981% (inactive)
17,O=C(NC(=O)c1c(F)cccc1F)Nc1ccc(OC(F)(F)C(F)OC(F)(F)F)c(Cl)c1 (stereo not given),1.61% (inactive)
18,CCCCN(CC)C(=O)SCCC,-0.995% (inactive)
19,N#Cc1cc(Br)c(O)c(Br)c1,-2.3% (inactive)
20,Cc1cccc2sc3nncn3c12,0.0956% (inactive)
